Screening results (PubChem)
An excerpt weighted towards active compounds, which were near 1.1% of everything screened.
OPRM1-OPRD1 ag: agonists of human mu-delta opioid receptor heterodimerization; P35372+P41143; 340,000 compounds, 0.3% hits; cells, OPRM1-OPRD1 heterodimerization, luminescence; activation, % at 9.3 µM; in the data active = activation above about 18%;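 also: 0% = vehicle-treated cells and 100% = reference agonist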
MOR-DOR inv ag-1: mu-delta opioid heterodimer inverse agonism. inhibition, % at 9.3 µM. P35372+P41143. cell-based MOR-DOR heterodimer luminescence. 340,000 compounds, 0.21% hits; in the data active = inhibition above about 22%, passing the limit was not always enough;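 also: 0% = cells with DMSO and 100% = wells without cells with DMSO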
HTR5A inv ctr: inverse agonist of human HTR5A in OPRM1-OPRD1 counter-screen | P47898 | HTR5A cell line, luminescence, inverse agonism | inhibition, % at 9.3 µM | 340,000 compounds, 0.083% hits; in the data active = inhibition mostly above about 23%, no sharp cut-off; inactive = mostly below about 18%;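 also: 0% = cells with DMSO and 100% = no-cell wells with DMSO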
Target sequence (P47898 whole entry, looked up): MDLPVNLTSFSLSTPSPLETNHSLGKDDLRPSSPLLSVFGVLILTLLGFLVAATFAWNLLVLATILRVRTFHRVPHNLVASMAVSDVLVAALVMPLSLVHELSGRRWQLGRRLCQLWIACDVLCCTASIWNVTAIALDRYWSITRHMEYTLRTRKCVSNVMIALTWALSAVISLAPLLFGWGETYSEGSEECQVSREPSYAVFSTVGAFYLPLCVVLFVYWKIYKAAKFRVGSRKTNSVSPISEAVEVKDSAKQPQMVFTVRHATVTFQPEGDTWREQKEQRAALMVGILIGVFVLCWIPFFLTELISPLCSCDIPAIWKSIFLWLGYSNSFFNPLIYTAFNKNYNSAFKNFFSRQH
HTR5A ag: counter-screen for OPRM1-OPRD1 agonists: human HTR5A agonism; HTR5A agonist assay, luminescence, cell-based; P47898; AID 504692; 340,000 compounds, 0.61% hits; activation, % at 9.3 µM; in the data active = activation mostly above about 9.5%, no sharp cut-off; inactive = mostly below about 7.6%;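 also: 0% = cells with vehicle only and 100% = reference agonist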
MOR-DOR inv ag-2: counter-screen for HTR5A inverse agonists: OPRM1-OPRD1 heterodimerization inverse agonism. shares compounds with HTR5A inv ctr. U2OS counter-screen cells, complementation luminescence. inhibition, % at 9.3 µM. 190 tested, under 10 active. AID 504912;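 also: 0% = cells with DMSO and 100% = wells without cells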
HTR5A inv conf: HTR5A (human) inverse agonism, confirmation; shares compounds with HTR5A inv ctr; HTR5A-expressing cells, luminescence; inhibition, % at 9.3 µM; 190 tested, under 10 active; AID 504916;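 also: 0% = cells with DMSO and 100% = no cells with DMSO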
Numbers without * were called inactive; i = inactive; nt = not tested or not shown. Unless noted, no rule for the calls is given here.

SMILES | OPRM1-OPRD1 ag | MOR-DOR inv ag-1 | HTR5A inv ctr | HTR5A ag | MOR-DOR inv ag-2 | HTR5A inv conf
CCOc1ccc(C(C)=O)cc1COC(=O)c1ccccc1C(=O)N(C)Cc1ccccc1 | -4.6 | 22.6 | -18.1 | -1.7 | nt | nt
CCN1CCN(CCCNC(=O)c2ccc(CS(=O)c3ccc(Br)cc3)o2)CC1 (stereo not drawn) | -2.6 | 14.1 | 2.4 | -4.3 | nt | nt
CC(=O)N1c2ccccc2-c2nc3ccccc3n2C1C (stereo not drawn) | -3.6 | 17.1 | 32.3* | -8.3 | -8.4 | -0.3
COc1ccc(NC(=O)C(=O)NCCCO)cc1Cl | -2.5 | 12.8 | 8.5 | -3.3 | nt | nt
COc1ccccc1OCC(O)Cn1c(=N)n(Cc2ccccc2)c2ccccc21 (stereo not drawn) | 2.5 | -12.6 | 18.2 | -0.9 | nt | nt
CCOc1cc(N2CCOCC2)c(OCC)cc1NC(=O)c1oc2ccccc2c1C | 2.1 | -10.7 | 23.6* | -8.4 | -29.9 | 4.2
COc1cc(/C=C/C(=O)c2ccc(O)cc2)ccc1OCC#N | -2.9 | 16.2 | 48.0* | -14.1 | -20.2 | 0.3
Cc1noc(/C=C/c2ccco2)c1S(=O)(=O)N1CCC(C(=O)NCc2ccco2)CC1 | -3.0 | 13.3 | 27.0* | -9.8 | -9.1 | -7.6
Cn1nc(OCCOc2ccccc2)ccc1=O | -2.4 | 11.8 | 39.8* | -16.4 | -25.0 | -1.0
O=C(CSc1nc(=O)n(CCN2CCOCC2)c2c1CCCC2)Nc1cccc([N+](=O)[O-])c1 | -4.4 | 23.0 | 12.2 | -5.0 | nt | nt
CC(C)(C)c1cc(CCC(=O)N2CCC2)cc(C(C)(C)C)c1O | 0.7 | -2.7 | 4.6 | -1.8 | nt | nt
CC(Sc1ncccn1)C(=O)NC1CCCC1 (stereo not drawn) | -4.1 | 15.4 | 36.6* | 9.3 | -12.3 | -87.5
Cc1ccccc1C1c2[nH]c3ccccc3c2C[C@H]2C(=O)N(C3CCN(Cc4ccccc4)CC3)CC(=O)N12 (stereo partly drawn) | 2.2 | -11.3 | 31.6* | -8.7 | -21.6 | -3.4
O=S(=O)(N/N=C/c1ccccc1F)c1ccccc1 | -4.5 | 22.8 | -1.3 | 0.5 | nt | nt
CC(C)N(C(=O)[C@H]1CC(CC(=O)NC(C)(C)C)C(=O)N2CCc3c([nH]c4ccccc34)[C@]12C)C(C)C (stereo partly drawn) | -2.6 | 12.1 | 8.2 | -2.4 | nt | nt
Cc1cccc(N(C(=O)CNC(=O)c2ccco2)C(C(=O)NC2CCCCC2)c2cccnc2)c1 (stereo not drawn) | -1.2 | 8.6 | -14.5 | 0.1 | nt | nt
COc1ccc(-n2c(N)c(C(=O)NCc3ccco3)sc2=S)cc1 | -2.7 | 15.7 | -22.6 | 5.3 | nt | nt
COc1cc(/C=C2/SC(=S)N(Cc3ccccc3)C2=O)ccc1O | -2.2 | 10.6 | 30.5* | -8.3 | -43.0 | 35.7
O=C(CS(=O)(=O)c1ccccc1)Nc1ccccc1Br | -1.9 | 9.3 | -11.8 | 3.1 | nt | nt
COCCNC(=O)CSc1c2c(nc3ccc(Cl)cc13)CCCC2 | -1.0 | 7.0 | 42.8* | -3.6 | i | 2.2
COc1ccc(Cl)cc1NS(=O)(=O)c1cccc(C(=O)NCCCN2CCCC2=O)c1 | -1.2 | 6.5 | 9.8 | 5.0 | nt | nt
NS(=O)(=O)c1ccc(N=Nc2c[nH]c(=O)c(O)c2)cc1 | -4.3 | 19.4 | 32.2* | -9.1 | 16.0 | 28.6
Clc1cccc(CN2CCC3CC2c2cc(N4CCCCC4)ccc23)c1 (stereo not drawn) | -0.9 | 4.2 | 27.8* | -7.5 | -13.2 | -6.9
Cc1ccc(C2N(C)c3ccccc3-c3nc4ccccc4n32)o1 (stereo not drawn) | -1.3 | 6.7 | 2.4 | -2.3 | nt | nt
Cc1cc(SCC(=O)N(C)c2c(N)n(Cc3ccccc3)c(=O)[nH]c2=O)nc2ccccc12 | -1.6 | 8.6 | 22.2 | -0.3 | nt | nt
SMILES | OPRM1-OPRD1 ag | MOR-DOR inv ag-1 | HTR5A inv ctr | HTR5A ag | MOR-DOR inv ag-2 | HTR5A inv conf
COc1cc(/C=C2\SC(=S)N(NC(=O)c3ccccc3OC)C2=O)ccc1O | -6.0 | 27.9 | 32.8* | -9.2 | -14.3 | 31.9
COc1cccc(/C=C/c2ccc3cccc(O)c3n2)c1OC | 2.6 | -13.5 | 31.6* | -8.6 | -67.5 | 11.6
CC1CN(C(=O)c2ccc(NS(=O)(=O)c3ccc(C(C)(C)C)cc3)cc2)CC(C)O1 (stereo not drawn) | 0.1 | -0.4 | -1.0 | 5.7 | nt | nt
O=C1/C(=C\c2ccc(O)c(O)c2)N=C2CCCCCN12 | -0.4 | 2.1 | 27.2* | -9.2 | -14.2 | 9.6
CN1C2CCC1CC(N(CCc1ccccc1)C(=O)c1ccc(Cl)cc1)C2 (stereo not drawn) | 2.3 | -10.8 | -8.5 | 2.2 | nt | nt
O=C(COc1coc(CN2CCc3ccccc3C2)cc1=O)Nc1ccc(F)cc1F | -2.7 | 14.2 | 63.1* | -25.8 | -14.2 | 8.6
COc1ccc(Cl)cc1NC(=O)CN(C)C(=O)C1CCN(C(=O)Nc2ccccc2)CC1 | -2.5 | 9.2 | -1.0 | -1.1 | nt | nt
COc1ccc(Cl)cc1C(=O)NNC(=O)CSc1nnc2ccccn12 | -1.7 | 8.7 | 27.0* | -9.6 | -36.8 | -2.3
Cn1cnc(S(=O)(=O)N2CCN(c3cccc(Cl)c3)CC2)c1 | -1.4 | 7.4 | 37.8* | 1.4 | -14.8 | -193.3
O=C(Nc1ccccc1)c1ccc2ccccc2n1 | 4.6 | -23.1 | 17.4 | -3.0 | nt | nt
NC(=O)c1ccc(NC(=O)CN2CCOCC2)cc1 | -1.2 | 6.0 | 33.7* | -8.9 | 43.3* | 21.8
COCCN(C(=O)c1ccccc1Oc1ccccc1)c1c(N)n(CC(C)C)c(=O)[nH]c1=O | -2.1 | 8.2 | 34.7* | -13.9 | -414.8 | -5.3
COc1ccc(S(=O)(=O)Nc2cccc3c2O[C@H](CN(C)S(=O)(=O)c2ccc(F)cc2)[C@H](C)CN([C@H](C)CO)C3=O)cc1 | -0.9 | 5.2 | 39.0* | -0.9 | -11.3 | 12.4
CCOc1cc(/C=C2/SC(=S)N(CC3CCCO3)C2=O)ccc1O (stereo not drawn) | -4.6 | 21.3 | 30.6* | -11.1 | -46.0 | 24.9
CC(C)N(C(=O)[C@H]1C[C@H](CC(=O)NCCc2ccccn2)C(=O)N2CCc3c([nH]c4cc(CCC(=O)N(C)C)ccc34)[C@]12C)C(C)C | -3.4 | 16.6 | -3.0 | 0.8 | nt | nt
O=C(COc1coc(CN2CCc3ccccc3C2)cc1=O)Nc1ccc(F)cc1 | -0.6 | 3.9 | -2.4 | 0.8 | nt | nt
COc1cccc(C(C(=O)NC(C)(C)C)N(C(=O)CCC(=O)Nc2cc(C)on2)C(C)(C)C)c1OC (stereo not drawn) | -0.2 | 1.2 | 91.0* | -25.7 | -5.5 | 3.8
Cc1ccnc(SCC(=O)NC2CCCCCC2)n1 | -1.7 | 8.7 | -8.9 | 9.5 | nt | nt
O=C1/C(=C\c2ccc(O)c(O)c2)SC(=S)N1Cc1ccccc1 | -0.2 | 0.8 | 29.5* | -8.2 | -9.3 | 27.1
COCCOC(=O)C1=C(C)OC(N)=C(C#N)C1c1ccc2c(c1)OCO2 (stereo not drawn) | -2.0 | 11.0 | 33.3* | -9.2 | -25.6 | -13.8
O=S(=O)(N/N=C1/CCCc2ccccc21)c1ccc(Br)cc1 | 6.2 | -35.4 | 8.5 | 3.2 | nt | nt
Cc1cc(C)nc(N/N=C/c2ccccc2OCc2ccc(Br)cc2)n1 | 0.3 | -1.5 | -20.1 | 1.5 | nt | nt
C=CCOC(=O)CCCCCCCC | -2.5 | 13.3 | -7.9 | 1.9 | nt | nt
COc1ccc(/C=C/c2ccc3cccc(O)c3n2)c(OC)c1OC | -2.6 | 12.7 | 34.8* | -9.3 | -57.7 | 28.1
CSCCC(NC(=O)c1cccc(C)c1)C(=O)NNC(=O)c1cccs1 (stereo not drawn) | -3.1 | 11.9 | 13.8 | -3.6 | nt | nt
